PubChem BioAssay AID1626 (SRMLSC, 2009)
About 2,000 (0.91%) of roughly 220,000 compounds were called active. Roughly 2% stayed inconclusive and do not appear here. Only a sample is shown. Entries with a potency or affinity are not part of this list. Unmarked numbers belong to inactive results. No stated cut-off is given here; in the data, inconclusive means inhibition above about 80% without an active follow-up result; inactive means below that; test concentration not stated here.

experiment: M. tuberculosis H37Rv growth inhibitors, H37Rv strain (AID 1626); details: active compounds read high, concentration not given here;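 further: bacteria incubated seven days before Alamar blue readout; 0% = bacteria only wells and 100% = bacteria with antibiotic wells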

Compound	inhibition [%]
COc1ccc(CNC(=O)COC(=O)CCc2nc3ccccc3c(=O)[nH]2)cc1	5.36
FC(F)(F)c1ccc(CN2C[C@@H]3C(c4ccc(C(F)(F)F)cc4)C4(c5cccnc5)CC3(C4)[C@H]2c2ccccc2)cc1 (some centres not stated)	9.04
FC(F)(F)c1ccc(C2[C@H]3CN(CC4CCCCC4)[C@H](c4ccccc4)C34CC2(c2cccnc2)C4)cc1 (some centres not stated)	19.8
c1ccc(C2[C@H]3CN(CC4CCCCC4)[C@H](c4ccccc4)C34CC2(c2ccccc2)C4)cc1 (some centres not stated)	6.4
CN1C[C@@H]2C(c3ccccc3)C3(c4cccnc4)CC2(C3)[C@H]1c1ccccc1 (some centres not stated)	1.01
CN1C[C@@H]2C(c3ccc(C(F)(F)F)cc3)C3(c4ccccc4)CC2(C3)[C@H]1c1ccccc1 (some centres not stated)	2.02
FC(F)(F)c1ccc(CN2C[C@@H]3C(c4ccc(Cl)nc4)C4(c5ccccc5)CC3(C4)[C@H]2c2ccccc2)cc1 (some centres not stated)	7.77
CCOC(=O)Cn1nc(C)n(-c2ccc(C(C)C)cc2)c1=O	1.38
CCCc1nc2c(sc3nc4c(cc32)COC(C)(C)C4)c(=O)n1CCN(C)C	-6.58
Cc1ccccc1Nc1c(-c2ccc(N3CCOCC3)cc2)nc2cnccn12	-3.6
CC[C@H](CO)Nc1nc(Nc2cccc(Cl)c2)c2ncn(C(C)C)c2n1	15.3
CC(C)C[C@H](CO)Nc1nc(Nc2cccc(Cl)c2)c2ncn(C(C)C)c2n1	28.8
CCN(CC)S(=O)(=O)c1cccc(C(=O)N[C@H](C(=O)NCc2ccc(Cl)cc2)C(C)C)c1	6.08
COc1cc(C(=O)NCC(C)C)c([N+](=O)[O-])cc1OC	3.27
CCCOc1ccc(Br)cc1CSC(=N)N	-1.31
CCCCOc1ccc(Br)cc1CSC(=N)N	2.99
CCCC(=O)Nc1nnc(-c2ccc3c(c2)OCCO3)o1	57.4
O=C(NCc1ccccc1)c1ccc2c(c1)OCCO2	-7.22
O=C(Nc1nnc(C2=COCCO2)o1)c1ccc(S(=O)(=O)N2CCCC2)cc1	-3.71
N#CCCN(CCC#N)S(=O)(=O)c1ccc(C(=O)Nc2nnc(C3=COCCO3)o2)cc1	-6.19
CCCCC(=O)Nc1nnc(C2=COCCO2)o1	2.42
O=C(Nc1nnc(C2=COCCO2)o1)c1ccc(S(=O)(=O)N2CCOCC2)cc1	7.6
O=C(Nc1nnc(C2=COCCO2)o1)c1ccc(S(=O)(=O)N2CCCCC2)cc1	78.6

Compound	inhibition [%]
CC(=O)Nc1nnc(C2=COCCO2)o1	0.04
Cc1ccc(/C=N/NC(=O)c2cccnc2)s1	-7.82
O=C(Nc1ccc(F)cc1)c1ccc(S(=O)(=O)N2CCOCC2)o1	-14.1
COC(C[C@@H](O)C[C@@H](O)COCc1ccccc1)OC	-11.1
Cn1c(SCC(=O)N2CCCc3ccccc32)nc2cccnc21	4.22
O=C(Nc1nnc(-c2cccnc2)s1)c1cccs1	-11.7
CC(C)(Oc1ccc(Cl)cc1)C(=O)OCn1nnc2ccccc2c1=O	62.5
CC(=O)c1c(C(C)=O)c(C)n(-c2cccc([N+](=O)[O-])c2)c1C	-7.09
COc1ccc(-n2c(C)cc(C(=O)CCl)c2C)cc1	-6.35
Cc1cc(C)c(S(=O)(=O)N(C)CC(=O)NCc2ccccn2)c(C)c1	-8.63
CCn1ccnc1CN(C)Cc1cn(C)nc1-c1ccccc1F	-1.63
COc1cccc(/C=N/n2c(SC)nnc2-c2ccccc2)c1OC	-6.45
Cc1ccc(CN(C(=O)Cc2cccs2)C(C(=O)NC2CCCC2)c2ccncc2)cc1 (configuration not stated)	7.49
O=C(Nc1ccc(S(=O)(=O)Nc2ccc(Cl)cc2)cc1)C1CCCO1 (configuration not stated)	5.71
O=C(NCc1ccc(Cl)cc1)c1ccc(CNc2c(N3CCCC3)c(=O)c2=O)cc1	4.26
O=C(NCc1ccc(Cl)cc1)c1ccc(CNc2c(N3CCOCC3)c(=O)c2=O)cc1	87.6
Cc1cc(C)cc(NC(=O)c2ccc(CNc3c(N4CCOCC4)c(=O)c3=O)cc2)c1	12.3
CC(=O)c1ccc(NC(=O)c2ccc(CNc3c(N4CCCC4)c(=O)c3=O)cc2)cc1	2.39
COc1cc2c(cc1NC(=O)CSc1nnc(Cc3cccs3)n1Cc1ccco1)oc1ccccc12	7.99
CC(C)c1ccc(NC(=O)Cn2cccc2C2=NC(c3ccccc3)CO2)cc1 (configuration not stated)	-2.83
COc1ccc(C(CCN)Cc2ccccc2)cc1 (configuration not stated)	1.28
O=S1(=O)CCN(OCc2ccc(F)cc2Cl)CC1	-5.47
CCOc1cc(C)nc(Oc2ccc(=O)[nH]n2)n1	-1.8

Compound	inhibition [%]
Cc1ccc(-c2csc(=Nc3cccnc3)n2CCCN2CCCC2=O)cc1C	8.37
Cc1ccc(C)c2c1[nH]c1ccccc12	-8.26
c1ccc2c(c1)[nH]c1cnccc12	-1.77
CC(C)CCNC1=CC(=O)CC(c2ccccc2)C1 (configuration not stated)	-3.24
CNCCOc1ccccc1OC(C)C	4.14
O=C(O)c1ccc(C(=O)O)c(C(=O)c2ccccc2)c1	4.19
Cc1nn(Cc2ccc(F)cc2Cl)c(C)c1[N+](=O)[O-]	5.81
Cc1nc2ccccc2n1CCc1ccccc1	-7.4
CCOc1ccc(-n2c(N)c(-c3nc4ccccc4n3C)c3nc4ccccc4nc32)cc1	70.5
N#Cc1c(N)n(CCc2ccc(F)cc2)c2nc3ccccc3nc12	7.97
Cn1c(-c2sc(=S)n(-c3ccccc3)c2N)nc2ccccc21	-12.8
CCN(CC)C(=O)C1=C(C)NC(=O)NC1c1ccccc1F (configuration not stated)	-2.9
COc1ccc(NC(=O)C(C)N2c3cccc4cccc(c34)S2(=O)=O)cc1OC (configuration not stated)	-6.4
CCC(=O)NC(=S)Nc1cccc(NC(=O)c2ccccc2Cl)c1	8.67
N#C/C(=C\c1ccc(C(=O)O)cc1)S(=O)(=O)c1cc(Br)ccc1Br	17
CCn1c(SCC(=O)O)nnc1-c1cccnc1	-5.44
CC1CN(c2ncnc3c2c(-c2ccccc2)cn3-c2ccc(F)cc2)CC(C)O1 (configuration not stated)	8.16
CN1Cc2c(N3CCOCC3)nc3sc(C(=O)c4ccccc4)c(N)c3c2CC1(C)C	8.23
CCOC(=O)c1sc2nc(N3CCOCC3)c3c(c2c1N)CC(C)(C)N(C)C3	-3.62
Cc1ccccc1OCCNc1cc(N2CCN(CCO)CC2)ccc1[N+](=O)[O-]	27.5
O=C(NCc1ccccc1)c1nc2c(nnn2Cc2cccc(Cl)c2)c(=O)[nH]1	-4.36
COC(=O)C1CCN(C(=O)c2sc3nc(-c4ccc(F)cc4)cn3c2C)CC1	6.16
CCC(=Nc1ccccc1OC)C1=C(O)CC(c2ccccc2)CC1=O (configuration not stated)	6.17

Compound	inhibition [%]
CCCC(=Nc1ccccc1OC)C1=C(O)CC(c2ccccc2)CC1=O (configuration not stated)	2.17
CN(CC(=O)Nc1ccc(S(=O)(=O)N2CCCC2)cc1)CC(=O)Nc1cccc(F)c1	2.32
O=C1CC(c2cccs2)Cc2nc(NCC3CCCO3)ncc21 (configuration not stated)	-8.23
Cc1nc2ccccc2c(=O)n1NC(=O)/C=C/c1ccccc1Cl	-8.45
CCn1c(COc2cccc3ccccc23)nnc1SCC(N)=O	-13.4
Cn1c(COc2ccccc2)nnc1SCC(=O)NNC(=O)C1CCCCC1	-10.3
COc1cccc(OCc2nnc(SCC(=O)OC3CCCCC3)n2C)c1	6.41
O=C(O)CSc1nnc(COc2cccc3ccccc23)n1Cc1ccccc1	-1.72
COc1cccc(C(c2nnnn2CS(=O)(=O)c2ccc(C)cc2)N2CCN(C)CC2)c1OC (configuration not stated)	-6.9
CN1CCN(CC#CC(C)(O)C2CC3C=CC2C3)CC1 (configuration not stated)	8.02
CCN(c1ccccc1)S(=O)(=O)c1ccc(Cl)c(C(=O)OCC(=O)NC(=O)C(C)C)c1	-9.03
CC(C)(C)c1ccc(OC(=O)c2ccc3nsnc3c2)cc1	29.5
Cc1ccc(OC(=O)c2ccc3snnc3c2)cc1	68.6
COc1ccc2[nH]c(=O)c(CN(C(=O)c3cccnc3)c3ccccc3C)cc2c1	-2.62
O=C(Nc1ccc(NC(=O)c2ccccn2)cc1)C(=O)Nc1ccc2c(c1)OCCO2	1.18
COC(=O)CSc1nc2c(c(-c3ccc(O)cc3)c1C#N)CCCC2	-6.65
Cc1ccccc1NC(=O)CSc1nc2c(c(-c3ccco3)c1C#N)CCCC2	-3.31
N#Cc1c(SCC(=O)O)nc(-c2ccccc2)c2c1CCCC2	-9.5
Cc1ccc(-c2c(C#N)c(N)nc3c2CCCC3)o1	-11.1
COc1ccc(-c2c(C#N)c(SCC(N)=O)nc3c2CCCC3)cc1	2.47
COc1cccc(NC(=O)CSc2nc3c(c(-c4ccco4)c2C#N)CCCC3)c1	-2.62
COC(=O)CSc1nc(-c2ccc(C)cc2)c2c(c1C#N)CCCC2	72.2
CCSc1nc2c(c(-c3ccc(C)o3)c1C#N)CCCC2	2.67
